Results: the supplement of paper PMC8975748
Structures can show the parent of a compound that is named as a salt. ± gives the standard deviation of the averaged measurements.

Key:
[1] = system: Saccharomyces cerevisiae BY4741 SeMeCo community; experiment: mean cell size (pixel area) (pixels); higher = larger cells; conditions: 10 µM; 24 h; SM minimal medium
Procedure, shortened: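 For 24 h, 70 µl of yeast culture diluted to OD600 = 0.3 from an overnight preculture at OD600 = 1.0 was kept in SM medium in 384-well plates acoustically predosed with drug, final 10 µM. The strain was Saccharomyces cerevisiae BY4741 forming a fluorescent community of four plasmids, each complementing one auxotrophy and carrying a fluorescent marker. Automated confocal microscopy of paraformaldehyde-fixed cells, analysed in Harmony, provided mean cell pixel area per well, which was averaged over 3 replicates. Same SeMeCo high-content imaging drug screen: Selleck FDA-approved drugs at 10 µM, 24 h in SM medium, 384-well plates, 3 replicates.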

[2] = system: Saccharomyces cerevisiae BY4741 SeMeCo community; experiment: z-score of prototroph abundance vs DMSO median; higher = larger share of this subpopulation than in DMSO controls; conditions: 10 µM; 24 h; SM minimal medium; subpopulation (auxotrophy): Prototroph
Procedure, shortened: (§1)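 Four plasmids, each restoring a single auxotrophy and encoding a distinct fluorescent protein, were carried by a Saccharomyces cerevisiae BY4741 community. After overnight growth to OD600 1.0 and dilution to 0.3, 70 µl per well was grown for 24 h in minimal SM medium on 384-well plates acoustically predosed with library drugs at 10 µM final. Following paraformaldehyde fixation, automated confocal microscopy was used, with single-auxotroph fluorescent strains defining thresholds and autofluorescence correction. Subpopulation abundance was then scored as a z-score against the vehicle-well median.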

[3] = system: Saccharomyces cerevisiae BY4741 SeMeCo community; experiment: z-score of subpopulation abundance vs DMSO median, subpopulation auxotrophic for M; higher = larger share of this subpopulation than in DMSO controls; conditions: 10 µM; 24 h; SM minimal medium; subpopulation (auxotrophy): M
Procedure, shortened: as §1

[4] = system: Saccharomyces cerevisiae BY4741 SeMeCo community; experiment: z-score of subpopulation abundance vs DMSO median, subpopulation auxotrophic for U; higher = larger share of this subpopulation than in DMSO controls; conditions: 10 µM; 24 h; SM minimal medium; subpopulation (auxotrophy): U
Procedure, shortened: as §1

[5] = system: Saccharomyces cerevisiae BY4741 SeMeCo community; experiment: z-score of subpopulation abundance vs DMSO median, subpopulation auxotrophic for H; higher = larger share of this subpopulation than in DMSO controls; conditions: 10 µM; 24 h; SM minimal medium; subpopulation (auxotrophy): H
Procedure, shortened: as §1

[6] = system: Saccharomyces cerevisiae BY4741 SeMeCo community; experiment: z-score of subpopulation abundance vs DMSO median, subpopulation auxotrophic for LU; higher = larger share of this subpopulation than in DMSO controls; conditions: 10 µM; 24 h; SM minimal medium; subpopulation (auxotrophy): LU
Procedure, shortened: as §1

[7] = system: Saccharomyces cerevisiae BY4741 SeMeCo community; experiment: z-score of subpopulation abundance vs DMSO median, subpopulation auxotrophic for LM; higher = larger share of this subpopulation than in DMSO controls; conditions: 10 µM; 24 h; SM minimal medium; subpopulation (auxotrophy): LM
Procedure, shortened: as §1

[8] = system: Saccharomyces cerevisiae BY4741 SeMeCo community; experiment: z-score of subpopulation abundance vs DMSO median, subpopulation auxotrophic for HM; higher = larger share of this subpopulation than in DMSO controls; conditions: 10 µM; 24 h; SM minimal medium; subpopulation (auxotrophy): HM
Procedure, shortened: as §1

[9] = system: Saccharomyces cerevisiae BY4741 SeMeCo community; experiment: z-score of subpopulation abundance vs DMSO median, subpopulation auxotrophic for HU; higher = larger share of this subpopulation than in DMSO controls; conditions: 10 µM; 24 h; SM minimal medium; subpopulation (auxotrophy): HU
Procedure, shortened: as §1

[10] = system: Saccharomyces cerevisiae BY4741 SeMeCo community; experiment: z-score of subpopulation abundance vs DMSO median, subpopulation auxotrophic for UM; higher = larger share of this subpopulation than in DMSO controls; conditions: 10 µM; 24 h; SM minimal medium; subpopulation (auxotrophy): UM
Procedure, shortened: as §1

[11] = system: Saccharomyces cerevisiae BY4741 SeMeCo community; experiment: z-score of subpopulation abundance vs DMSO median, subpopulation auxotrophic for HL; higher = larger share of this subpopulation than in DMSO controls; conditions: 10 µM; 24 h; SM minimal medium; subpopulation (auxotrophy): HL
Procedure, shortened: as §1

[12] = system: Saccharomyces cerevisiae BY4741 SeMeCo community; experiment: z-score of subpopulation abundance vs DMSO median, subpopulation auxotrophic for HLU; higher = larger share of this subpopulation than in DMSO controls; conditions: 10 µM; 24 h; SM minimal medium; subpopulation (auxotrophy): HLU
Procedure, shortened: as §1

[13] = system: Saccharomyces cerevisiae BY4741 SeMeCo community; experiment: z-score of subpopulation abundance vs DMSO median, subpopulation auxotrophic for HUM; higher = larger share of this subpopulation than in DMSO controls; conditions: 10 µM; 24 h; SM minimal medium; subpopulation (auxotrophy): HUM
Procedure, shortened: as §1

[14] = system: Saccharomyces cerevisiae BY4741 SeMeCo community; experiment: z-score of subpopulation abundance vs DMSO median, subpopulation auxotrophic for LUM; higher = larger share of this subpopulation than in DMSO controls; conditions: 10 µM; 24 h; SM minimal medium; subpopulation (auxotrophy): LUM
Procedure, shortened: as §1

[15] = system: Saccharomyces cerevisiae BY4741 SeMeCo community; experiment: z-score of subpopulation abundance vs DMSO median, subpopulation auxotrophic for HLUM; higher = larger share of this subpopulation than in DMSO controls; conditions: 10 µM; 24 h; SM minimal medium; subpopulation (auxotrophy): HLUM
Procedure, shortened: as §1

[16] = system: Saccharomyces cerevisiae BY4741 SeMeCo community; experiment: z-score of subpopulation abundance vs DMSO median, subpopulation auxotrophic for L; higher = larger share of this subpopulation than in DMSO controls; conditions: 10 µM; 24 h; SM minimal medium; subpopulation (auxotrophy): L
Procedure, shortened: as §1

[17] = system: Saccharomyces cerevisiae BY4741 SeMeCo community; experiment: z-score of subpopulation abundance vs DMSO median, subpopulation auxotrophic for HLM; higher = larger share of this subpopulation than in DMSO controls; conditions: 10 µM; 24 h; SM minimal medium; subpopulation (auxotrophy): HLM
Procedure, shortened: as §1

Row | SMILES | mean cell size [1] | z-score of prototroph abundance [2] | z-score of subpopulation abundance [3] | z-score of subpopulation abundance [4] | z-score of subpopulation abundance [5] | z-score of subpopulation abundance [6] | z-score of subpopulation abundance [7] | z-score of subpopulation abundance [8] | z-score of subpopulation abundance [9] | z-score of subpopulation abundance [10] | z-score of subpopulation abundance [11] | z-score of subpopulation abundance [12] | z-score of subpopulation abundance [13] | z-score of subpopulation abundance [14] | z-score of subpopulation abundance [15] | z-score of subpopulation abundance [16] | z-score of subpopulation abundance [17]
1 | Oc1ccc([C@H]2COc3cc(O)ccc3C2)cc1 [Equol] | 12.4 ± 0.17 | 0.13 | 0.37 | -0.12 | -0.53 | -0.26 | 0.45 | 0.47 | -0.01 | 0.05 | -0.02 | 0 | -0.27 | -0.14 | 0.35 | – | –
2 | CO/N=C(\C(=O)N[C@@H]1C(=O)N2C(C(=O)O)=CCS[C@H]12)c1csc(N)n1 [Ceftizoxime sodium] | 12.3 ± 0.25 | – | 1.04 | -0.03 | -1.54 | – | -0.65 | -0.06 | -0.68 | – | – | -0.33 | 0.09 | -1.27 | -0.48 | -1.5 | -0.22
3 | CCCNCC(O)COc1ccccc1C(=O)CCc1ccccc1 (stereo not given) [Propafenone HCl] | 12.36 ± 0.1 | – | -0.38 | 0.55 | -0.52 | -0.32 | 0.27 | -0.15 | 0.58 | 0.94 | -0.37 | -0.61 | -0.3 | 0.61 | 0.05 | – | –
4 | CCCN[C@H]1CCc2nc(N)sc2C1 [Pramipexole] | 12.3 ± 0.16 | -0.22 | -0.13 | 0.72 | -0.21 | 0.21 | -0.62 | 0.07 | 1.27 | 0.05 | – | 0.75 | – | 0.35 | – | – | 0.06
5 | N=C(N)NC(=N)N1CCOCC1 [Moroxydine HCl] | 12.4 ± 0.078 | 0.31 | -0.15 | 0.43 | -0.19 | 0.31 | 0.58 | -0.15 | -0.45 | 0.37 | -0.09 | 0.08 | – | – | -0.61 | – | -0.37
6 | CC[C@@]1(O)C(=O)OCc2c1cc1n(c2=O)Cc2cc3c(CN(C)C)c(O)ccc3nc2-1 [Topotecan HCl] | – | 1.13 | 1.3 | -1.89 | 0.59 | -1.86 | 0.34 | 0.51 | -2.17 | -1.6 | 0.17 | -0.87 | – | -0.62 | -0.39 | – | 0.12
7 | CC(C)Cc1ccc(C(C)C(=O)O)cc1 (stereo not given) [Ibuprofen] | 13.04 ± 0.12 | 3.17 | -0.51 | -1.82 | -0.54 | – | -0.71 | -1.2 | -2.1 | -3.84 | -0.54 | -0.51 | -3.22 | -2.23 | -0.59 | -0.92 | 0.37
8 | Cn1cc(C(=O)[C@@H]2CCc3[nH]cnc3C2)c2ccccc21 [Ramosetron Hydrochloride] | 12.6 ± 0.16 | – | 0.56 | 0.51 | – | 0.85 | – | 0.78 | -0.53 | 0.33 | -0.22 | 0.86 | -0.01 | 0.32 | – | – | –
9 | COCCOC(=O)C1=C(C)NC(C)=C(C(=O)OC/C=C/c2ccccc2)C1c1cccc([N+](=O)[O-])c1 (stereo not given) [Cilnidipine] | 12.3 ± 0.24 | -0.13 | -1.14 | -0.53 | 1.28 | 0.17 | 0.12 | 0.7 | – | -0.33 | 0.94 | 1.34 | – | -0.1 | -0.48 | – | -0.44
10 | COc1ccc(CNc2nc(N3CCC[C@H]3CO)ncc2C(=O)NCc2ncccn2)cc1Cl [Avanafil] | 12.5 ± 0.16 | -0.15 | 0.21 | – | -0.56 | – | -0.5 | 0.22 | 0.11 | 0.93 | -0.55 | 0.58 | 0.44 | -0.38 | -0.54 | -0.77 | -0.87
11 | COc1cc2c(cc1OC)C(=O)C(CC1CCN(Cc3ccccc3)CC1)C2 (stereo not given) [Donepezil HCl] | 12 ± 0.22 | 0.26 | 0.12 | -0.01 | 0.71 | -0.36 | -0.26 | -0.33 | 0.45 | -0.48 | -0.23 | -0.1 | – | – | -1.2 | – | 0.49
12 | CC(C[N+](C)(C)C)OC(N)=O (stereo not given) [Bethanechol chloride] | 12.5 ± 0.12 | – | -0.79 | 0.7 | 0.23 | – | -0.56 | 0.07 | 0.89 | -0.21 | -0.24 | 1.45 | -0.33 | -0.42 | -0.3 | 0.42 | 0.1
13 | Clc1ccc(CCC(Cn2ccnc2)Sc2c(Cl)cccc2Cl)cc1 (stereo not given) [Butoconazole] | – | -10 | -8.6 | -0.41 | 36.2 | -0.9 | – | 1.61 | – | 0.29 | 31.6 | 9.84 | 5.14 | 3.75 | 32.1 | – | 27.1
14 | C[C@H]1c2cccc(O)c2C(O)=C2C(=O)[C@]3(O)C(O)=C(C(N)=O)C(=O)[C@@H](N(C)C)[C@@H]3[C@@H](O)[C@@H]21 [Doxycycline] | – | 1.27 | 0.04 | -0.63 | -0.79 | -0.52 | -0.26 | -0.76 | -1.25 | -1.44 | -0.31 | -0.24 | -1.21 | -0.15 | 0.32 | – | –
15 | Nc1ccc(C(=O)O)c(O)c1 [4-Aminosalicylic acid] | – | 2.23 | 1.33 | – | -0.01 | -3.37 | 0.62 | – | – | -2.19 | 0.08 | -0.27 | -1.3 | – | – | – | -0.9
